Reference: publication PMC7862700, “An all-to-all approach to the identification of sequence-specific readers for epigenetic DNA modifications on cytosine”

Legend:
Test in all cases: DAPPL (digital affinity profiling via proximity ligation, sequencing); 10 mM Tris-HCl pH 7.5, 50 mM NaCl, 1 mM DTT, 4% glycerol, room temperature, 30 min; GST-TFs on glutathione beads, 16-mer random dsDNA library, 0.1% formaldehyde crosslink after washing; high values mean tight binding
FEV = biological target: T1, FEV (Homo sapiens, UniProt Q99581 1-238); conditions: protein: recombinant; tags: N-terminal GST; dsDNA, one strand shown
T1 sequence: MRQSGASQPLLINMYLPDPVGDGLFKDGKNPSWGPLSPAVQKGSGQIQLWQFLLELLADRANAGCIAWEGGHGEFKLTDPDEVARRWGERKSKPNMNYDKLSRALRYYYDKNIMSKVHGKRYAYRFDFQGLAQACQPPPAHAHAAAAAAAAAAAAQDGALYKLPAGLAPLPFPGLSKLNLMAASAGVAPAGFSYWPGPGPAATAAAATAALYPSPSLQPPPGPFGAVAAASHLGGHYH
Method in brief: (§1)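 Sequencing on an Illumina NextSeq500 followed washing, crosslinking with 0.1% formaldehyde, proximity ligation (BsaI/T4 ligase, 1 h, 37 °C) and PCR amplification of pools that had been incubated for 30 min at room temperature with 200 nmole of a random double-stranded 16-mer DNA library in Tris/NaCl/DTT/glycerol buffer. Each pool held DNA-barcoded human transcription factors, expressed in yeast as GST fusions and captured on glutathione beads, plus a tag-only sample. Binding signal is a hexamer's read frequency for a factor divided by its frequency in the tag-only sample.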

ETV5 = ETV5 (Homo sapiens, UniProt P41161 1-510); conditions: protein: recombinant; tags: N-terminal GST; dsDNA, one strand shown
Sequence of ETV5 (P41161 whole entry): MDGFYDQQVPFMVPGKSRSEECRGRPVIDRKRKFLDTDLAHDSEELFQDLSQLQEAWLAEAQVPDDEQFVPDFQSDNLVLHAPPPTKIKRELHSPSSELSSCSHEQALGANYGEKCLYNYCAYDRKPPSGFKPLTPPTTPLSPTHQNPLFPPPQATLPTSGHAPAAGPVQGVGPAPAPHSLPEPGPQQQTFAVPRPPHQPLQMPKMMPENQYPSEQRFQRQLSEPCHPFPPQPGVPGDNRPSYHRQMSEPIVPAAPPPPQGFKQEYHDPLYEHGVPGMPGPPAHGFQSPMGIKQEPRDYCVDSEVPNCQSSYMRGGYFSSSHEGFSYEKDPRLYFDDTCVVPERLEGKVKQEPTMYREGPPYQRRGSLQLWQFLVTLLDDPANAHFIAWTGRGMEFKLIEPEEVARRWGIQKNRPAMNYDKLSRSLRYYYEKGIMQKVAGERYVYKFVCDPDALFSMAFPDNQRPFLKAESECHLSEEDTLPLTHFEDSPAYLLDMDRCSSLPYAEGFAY
Method in brief: as §1

HSF1 = HSF1 (Homo sapiens, UniProt Q00613 1-529); conditions: protein: recombinant; tags: N-terminal GST; chain copies: 3; dsDNA, one strand shown
Sequence of HSF1 (Q00613 whole entry): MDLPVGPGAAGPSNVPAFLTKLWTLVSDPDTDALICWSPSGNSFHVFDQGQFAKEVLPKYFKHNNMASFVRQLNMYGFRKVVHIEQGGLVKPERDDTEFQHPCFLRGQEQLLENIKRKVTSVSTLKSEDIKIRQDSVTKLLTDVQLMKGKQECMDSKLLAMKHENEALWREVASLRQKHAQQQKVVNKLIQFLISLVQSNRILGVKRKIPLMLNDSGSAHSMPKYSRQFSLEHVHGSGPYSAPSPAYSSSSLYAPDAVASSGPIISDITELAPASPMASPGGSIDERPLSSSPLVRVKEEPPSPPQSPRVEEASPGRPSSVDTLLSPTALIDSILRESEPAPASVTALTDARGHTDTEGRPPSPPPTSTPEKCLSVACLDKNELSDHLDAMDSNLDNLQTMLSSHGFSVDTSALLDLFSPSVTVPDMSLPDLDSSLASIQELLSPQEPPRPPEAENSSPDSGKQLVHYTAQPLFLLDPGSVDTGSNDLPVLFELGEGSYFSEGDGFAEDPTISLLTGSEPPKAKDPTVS
Method in brief: as §1

SPIC = biological target: T2, SPIC (Homo sapiens, UniProt Q8N5J4 1-248); conditions: protein: recombinant; tags: N-terminal GST; dsDNA, one strand shown
T2 sequence: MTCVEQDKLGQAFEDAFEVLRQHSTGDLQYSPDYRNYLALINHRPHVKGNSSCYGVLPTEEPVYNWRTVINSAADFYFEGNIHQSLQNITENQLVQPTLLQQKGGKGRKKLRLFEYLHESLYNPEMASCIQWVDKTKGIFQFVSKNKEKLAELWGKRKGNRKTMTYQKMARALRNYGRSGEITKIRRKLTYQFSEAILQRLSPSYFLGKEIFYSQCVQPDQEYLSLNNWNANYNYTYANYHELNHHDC
Method in brief: as §1

ELF4 = ELF4 (Homo sapiens, UniProt Q99607 1-663); conditions: protein: recombinant; tags: N-terminal GST; dsDNA, one strand shown
Sequence of ELF4 (Q99607 whole entry): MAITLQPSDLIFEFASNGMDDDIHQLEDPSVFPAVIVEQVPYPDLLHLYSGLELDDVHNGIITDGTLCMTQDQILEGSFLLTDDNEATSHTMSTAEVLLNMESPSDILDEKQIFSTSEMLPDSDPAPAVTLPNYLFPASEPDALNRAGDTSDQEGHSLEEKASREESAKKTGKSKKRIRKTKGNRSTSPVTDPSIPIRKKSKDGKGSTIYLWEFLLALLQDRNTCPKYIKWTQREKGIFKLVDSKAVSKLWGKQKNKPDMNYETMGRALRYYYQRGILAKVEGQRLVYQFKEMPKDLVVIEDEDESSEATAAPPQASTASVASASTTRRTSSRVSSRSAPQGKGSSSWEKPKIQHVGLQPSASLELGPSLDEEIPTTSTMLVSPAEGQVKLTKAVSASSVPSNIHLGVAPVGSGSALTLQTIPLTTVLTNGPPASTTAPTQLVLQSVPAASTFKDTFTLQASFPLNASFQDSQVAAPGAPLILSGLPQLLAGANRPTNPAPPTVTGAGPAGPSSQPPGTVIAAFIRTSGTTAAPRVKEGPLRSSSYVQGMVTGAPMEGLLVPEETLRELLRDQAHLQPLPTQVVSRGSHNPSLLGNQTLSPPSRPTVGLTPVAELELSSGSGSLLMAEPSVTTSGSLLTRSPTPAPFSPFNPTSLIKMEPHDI
Method in brief: as §1

ELK4 = biological target: T3, ELK4 (Homo sapiens, UniProt P28324-2 1-405); conditions: protein: recombinant; tags: N-terminal GST; dsDNA, one strand shown
T3 sequence: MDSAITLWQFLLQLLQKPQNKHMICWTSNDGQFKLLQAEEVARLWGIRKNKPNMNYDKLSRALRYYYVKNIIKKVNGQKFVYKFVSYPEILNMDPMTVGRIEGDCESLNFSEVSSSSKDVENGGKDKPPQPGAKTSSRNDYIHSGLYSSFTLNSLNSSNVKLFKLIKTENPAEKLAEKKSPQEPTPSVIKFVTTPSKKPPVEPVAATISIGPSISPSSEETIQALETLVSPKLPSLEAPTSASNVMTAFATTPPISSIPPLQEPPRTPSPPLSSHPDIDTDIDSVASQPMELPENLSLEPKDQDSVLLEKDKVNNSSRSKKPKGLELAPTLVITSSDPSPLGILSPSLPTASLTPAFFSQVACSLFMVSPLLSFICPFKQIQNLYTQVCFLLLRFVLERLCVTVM
Method in brief: as §1

ETV2 = biological target: T4, ETV2 (Homo sapiens, UniProt O00321 1-342); conditions: protein: recombinant; tags: N-terminal GST; dsDNA, one strand shown
T4 sequence: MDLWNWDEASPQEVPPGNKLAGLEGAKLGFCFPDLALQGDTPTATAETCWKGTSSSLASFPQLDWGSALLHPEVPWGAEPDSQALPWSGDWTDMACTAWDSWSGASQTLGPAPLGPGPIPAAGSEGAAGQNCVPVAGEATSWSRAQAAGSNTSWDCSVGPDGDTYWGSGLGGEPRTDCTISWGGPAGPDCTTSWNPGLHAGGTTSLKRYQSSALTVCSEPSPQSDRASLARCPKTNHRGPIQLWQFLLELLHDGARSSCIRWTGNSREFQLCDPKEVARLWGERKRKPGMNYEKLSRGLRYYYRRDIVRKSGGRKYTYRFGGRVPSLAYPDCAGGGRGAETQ
Method in brief: as §1

ELF3 = biological target: T5, ELF3 (Homo sapiens, UniProt P78545 1-371); conditions: protein: recombinant; tags: N-terminal GST; dsDNA, one strand shown
T5 sequence: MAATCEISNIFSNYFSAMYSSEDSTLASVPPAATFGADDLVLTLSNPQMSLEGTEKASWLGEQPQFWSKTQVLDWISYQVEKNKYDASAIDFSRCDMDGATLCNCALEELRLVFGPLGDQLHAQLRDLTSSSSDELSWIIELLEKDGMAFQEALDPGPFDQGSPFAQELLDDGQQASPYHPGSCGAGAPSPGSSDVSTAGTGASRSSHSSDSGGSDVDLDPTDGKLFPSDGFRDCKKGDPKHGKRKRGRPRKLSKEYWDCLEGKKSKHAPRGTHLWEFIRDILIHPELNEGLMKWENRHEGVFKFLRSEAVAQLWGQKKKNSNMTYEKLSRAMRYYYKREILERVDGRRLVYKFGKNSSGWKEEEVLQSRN
Method in brief: as §1

CRX = CRX (Homo sapiens, UniProt O43186 1-299); conditions: protein: recombinant; tags: N-terminal GST; dsDNA, one strand shown
Sequence of CRX (O43186 whole entry): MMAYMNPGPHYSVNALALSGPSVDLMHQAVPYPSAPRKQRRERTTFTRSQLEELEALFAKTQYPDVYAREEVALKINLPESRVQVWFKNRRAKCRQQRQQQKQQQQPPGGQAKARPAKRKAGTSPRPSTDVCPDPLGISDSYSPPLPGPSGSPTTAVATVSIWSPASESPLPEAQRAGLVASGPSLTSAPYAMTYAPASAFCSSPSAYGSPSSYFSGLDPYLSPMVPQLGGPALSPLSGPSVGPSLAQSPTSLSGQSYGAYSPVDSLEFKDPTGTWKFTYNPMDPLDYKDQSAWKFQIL
Method in brief: as §1

ETV1 = ETV1 (Homo sapiens, UniProt P50549 1-477); conditions: protein: recombinant; tags: N-terminal GST; dsDNA, one strand shown
Sequence of ETV1 (P50549 whole entry): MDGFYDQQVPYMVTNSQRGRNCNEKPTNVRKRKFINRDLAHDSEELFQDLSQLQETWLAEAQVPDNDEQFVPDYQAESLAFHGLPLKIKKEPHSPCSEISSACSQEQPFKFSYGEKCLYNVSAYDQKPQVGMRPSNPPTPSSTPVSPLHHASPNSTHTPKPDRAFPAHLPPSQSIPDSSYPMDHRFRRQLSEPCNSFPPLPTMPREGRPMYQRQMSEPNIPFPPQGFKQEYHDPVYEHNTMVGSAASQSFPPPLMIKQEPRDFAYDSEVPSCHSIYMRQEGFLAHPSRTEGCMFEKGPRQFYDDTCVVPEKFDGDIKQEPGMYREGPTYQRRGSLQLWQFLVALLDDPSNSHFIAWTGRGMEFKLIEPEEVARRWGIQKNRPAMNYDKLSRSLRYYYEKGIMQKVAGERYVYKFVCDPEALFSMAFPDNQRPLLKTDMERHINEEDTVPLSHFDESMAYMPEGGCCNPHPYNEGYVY
Method in brief: as §1

ERF = biological target: T6, ERF (Homo sapiens, UniProt P50548 1-548); conditions: protein: recombinant; tags: N-terminal GST; dsDNA, one strand shown
T6 sequence: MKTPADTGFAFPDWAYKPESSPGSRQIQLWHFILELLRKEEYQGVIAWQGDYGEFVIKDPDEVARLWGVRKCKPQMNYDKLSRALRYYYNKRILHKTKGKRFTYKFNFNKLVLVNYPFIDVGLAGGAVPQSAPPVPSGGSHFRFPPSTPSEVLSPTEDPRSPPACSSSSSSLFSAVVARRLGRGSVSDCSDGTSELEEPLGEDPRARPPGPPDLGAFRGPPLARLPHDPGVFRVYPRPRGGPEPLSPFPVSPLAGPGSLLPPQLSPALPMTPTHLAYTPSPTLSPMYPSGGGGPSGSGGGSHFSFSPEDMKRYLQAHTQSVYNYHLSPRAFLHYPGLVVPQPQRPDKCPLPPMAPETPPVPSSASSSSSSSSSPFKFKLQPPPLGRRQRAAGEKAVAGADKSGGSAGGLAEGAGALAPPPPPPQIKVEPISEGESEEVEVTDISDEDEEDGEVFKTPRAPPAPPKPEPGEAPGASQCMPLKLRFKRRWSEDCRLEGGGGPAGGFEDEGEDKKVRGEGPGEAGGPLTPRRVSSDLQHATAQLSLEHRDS
Method in brief: as §1

ETV3L = biological target: T7, ETV3L (Homo sapiens, UniProt Q6ZN32 1-361); conditions: protein: recombinant; tags: N-terminal GST; dsDNA, one strand shown
T7 sequence: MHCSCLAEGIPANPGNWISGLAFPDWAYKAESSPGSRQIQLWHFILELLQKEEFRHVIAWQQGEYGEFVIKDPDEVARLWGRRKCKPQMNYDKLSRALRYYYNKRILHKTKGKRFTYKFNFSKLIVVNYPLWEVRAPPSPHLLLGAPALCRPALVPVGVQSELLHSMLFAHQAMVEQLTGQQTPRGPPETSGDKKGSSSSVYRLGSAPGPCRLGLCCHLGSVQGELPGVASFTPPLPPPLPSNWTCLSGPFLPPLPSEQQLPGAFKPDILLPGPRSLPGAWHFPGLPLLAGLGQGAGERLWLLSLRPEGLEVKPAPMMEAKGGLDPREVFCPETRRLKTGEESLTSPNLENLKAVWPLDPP
Method in brief: as §1

ETS2 = biological target: T8, ETS2 (Homo sapiens, UniProt P15036 1-469); conditions: protein: recombinant; tags: N-terminal GST; dsDNA, one strand shown
T8 sequence: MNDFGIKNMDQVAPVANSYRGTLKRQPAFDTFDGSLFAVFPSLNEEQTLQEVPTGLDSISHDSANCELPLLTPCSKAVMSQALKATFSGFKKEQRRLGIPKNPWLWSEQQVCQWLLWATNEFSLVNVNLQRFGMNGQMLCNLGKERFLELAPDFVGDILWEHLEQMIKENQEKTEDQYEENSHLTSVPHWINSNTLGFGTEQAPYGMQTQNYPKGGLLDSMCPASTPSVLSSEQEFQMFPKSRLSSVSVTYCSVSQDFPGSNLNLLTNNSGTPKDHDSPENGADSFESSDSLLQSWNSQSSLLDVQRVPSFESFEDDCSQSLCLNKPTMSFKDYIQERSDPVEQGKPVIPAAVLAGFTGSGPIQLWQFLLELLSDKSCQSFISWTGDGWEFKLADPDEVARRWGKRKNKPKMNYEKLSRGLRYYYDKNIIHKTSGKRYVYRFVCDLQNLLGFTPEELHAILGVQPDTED
Method in brief: as §1

SPDEF = biological target: T9, SPDEF (Homo sapiens, UniProt O95238 1-335); conditions: protein: recombinant; tags: N-terminal GST; dsDNA, one strand shown
T9 sequence: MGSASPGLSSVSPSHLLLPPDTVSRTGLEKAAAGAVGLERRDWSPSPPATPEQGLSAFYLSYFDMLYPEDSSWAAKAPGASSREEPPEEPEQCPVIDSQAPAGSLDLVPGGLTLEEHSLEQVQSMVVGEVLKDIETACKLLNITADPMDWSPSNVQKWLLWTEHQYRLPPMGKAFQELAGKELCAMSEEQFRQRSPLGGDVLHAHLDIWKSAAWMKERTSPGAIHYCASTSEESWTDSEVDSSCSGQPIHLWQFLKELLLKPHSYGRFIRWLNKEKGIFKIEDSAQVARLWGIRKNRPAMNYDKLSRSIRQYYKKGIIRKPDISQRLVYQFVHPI
Method in brief: as §1

ETV7 = biological target: T10, ETV7 (Homo sapiens, UniProt Q9Y603 1-341); conditions: protein: recombinant; tags: N-terminal GST; dsDNA, one strand shown
T10 sequence: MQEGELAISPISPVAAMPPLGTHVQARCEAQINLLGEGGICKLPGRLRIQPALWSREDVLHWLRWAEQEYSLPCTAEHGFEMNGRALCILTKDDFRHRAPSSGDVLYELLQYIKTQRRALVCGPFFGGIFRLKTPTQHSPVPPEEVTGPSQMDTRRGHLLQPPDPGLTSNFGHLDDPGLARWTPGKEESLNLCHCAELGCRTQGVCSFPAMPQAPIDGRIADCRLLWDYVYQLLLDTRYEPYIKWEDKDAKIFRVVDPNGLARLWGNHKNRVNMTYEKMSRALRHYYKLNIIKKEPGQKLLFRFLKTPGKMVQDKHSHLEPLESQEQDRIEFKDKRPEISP
Method in brief: as §1

ELF5 = biological target: T11, ELF5 (Homo sapiens, UniProt Q9UKW6-2 1-255); conditions: protein: recombinant; tags: N-terminal GST; dsDNA, one strand shown
T11 sequence: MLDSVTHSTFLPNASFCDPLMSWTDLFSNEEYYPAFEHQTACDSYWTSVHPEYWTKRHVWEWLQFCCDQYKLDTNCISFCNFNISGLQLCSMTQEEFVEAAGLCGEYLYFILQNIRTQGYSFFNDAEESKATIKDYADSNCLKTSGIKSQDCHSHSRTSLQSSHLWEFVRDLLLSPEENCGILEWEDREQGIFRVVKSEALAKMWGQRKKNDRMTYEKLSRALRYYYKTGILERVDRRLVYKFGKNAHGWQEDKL
Method in brief: as §1

ETV3 = biological target: T12, ETV3 (Homo sapiens, UniProt P41162-2 1-143); conditions: protein: recombinant; tags: N-terminal GST; dsDNA, one strand shown
T12 sequence: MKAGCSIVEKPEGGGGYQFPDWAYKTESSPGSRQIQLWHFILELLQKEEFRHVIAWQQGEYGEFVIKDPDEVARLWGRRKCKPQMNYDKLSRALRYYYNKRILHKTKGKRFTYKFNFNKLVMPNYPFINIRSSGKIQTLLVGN
Method in brief: as §1

ETV6 = ETV6 (Homo sapiens, UniProt P41212 1-452); conditions: protein: recombinant; tags: N-terminal GST; dsDNA, one strand shown
Sequence of ETV6 (P41212 whole entry): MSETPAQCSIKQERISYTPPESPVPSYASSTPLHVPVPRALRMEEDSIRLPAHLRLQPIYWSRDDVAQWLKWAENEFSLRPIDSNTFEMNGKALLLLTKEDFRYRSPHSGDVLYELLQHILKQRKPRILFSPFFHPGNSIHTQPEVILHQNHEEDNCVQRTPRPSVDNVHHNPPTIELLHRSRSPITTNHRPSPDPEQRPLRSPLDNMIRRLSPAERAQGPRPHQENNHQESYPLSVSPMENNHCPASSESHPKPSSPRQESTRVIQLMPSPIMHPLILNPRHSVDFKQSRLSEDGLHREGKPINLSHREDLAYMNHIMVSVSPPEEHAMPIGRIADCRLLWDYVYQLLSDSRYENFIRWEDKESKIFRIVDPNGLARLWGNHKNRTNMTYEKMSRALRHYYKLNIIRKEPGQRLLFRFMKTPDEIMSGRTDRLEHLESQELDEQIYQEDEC
Method in brief: as §1

With TGTTTG the binding signal (FEV) was 1.21 fold enrichment (6-mer frequency, TF over GST control), the binding signal (ETV5) was 1.23 fold enrichment (6-mer frequency, TF over GST control) and the binding signal (HSF1) was 1.06 fold enrichment (6-mer frequency, TF over GST control). The binding signal (SPIC) was 1.29 fold enrichment (6-mer frequency, TF over GST control), the binding signal (ELF4) was 1.36 fold enrichment (6-mer frequency, TF over GST control) and the binding signal (ELK4) was 1.38 fold enrichment (6-mer frequency, TF over GST control). For the same sequence, the binding signal (ETV2) was 1.14 fold enrichment (6-mer frequency, TF over GST control), the binding signal (ELF3) was 1.46 fold enrichment (6-mer frequency, TF over GST control) and the binding signal (CRX) was 1.08 fold enrichment (6-mer frequency, TF over GST control). The binding signal (ETV1) was 1.38 fold enrichment (6-mer frequency, TF over GST control), the binding signal (ERF) was 1.4 fold enrichment (6-mer frequency, TF over GST control) and the binding signal (ETV3L) was 1.35 fold enrichment (6-mer frequency, TF over GST control). For the same sequence, the binding signal (ETS2) was 1.32 fold enrichment (6-mer frequency, TF over GST control), the binding signal (SPDEF) was 1.25 fold enrichment (6-mer frequency, TF over GST control) and the binding signal (ETV7) was 1.39 fold enrichment (6-mer frequency, TF over GST control). For the same sequence, the binding signal (ELF5) was 1.29 fold enrichment (6-mer frequency, TF over GST control), the binding signal (ETV3) was 1.35 fold enrichment (6-mer frequency, TF over GST control) and the binding signal (ETV6) was 1.41 fold enrichment (6-mer frequency, TF over GST control).
